Results on six compounds are retold here after PubChem BioAssay (EPA / NIEHS).

Activity calls are given as the source filed them. Rule for the calls: active = hit-call score of the fitted dose curve at least 0.9, where 1 is the maximum; inactive = score below 0.9.

Read-out in test [1]: Urokinase-type plasminogen activator receptor (uPAR), PLAUR (gene 5329)
The test is described as follows: BSK_4H_uPAR: BioMAP Diversity Plus: 4H Assay for Urokinase-type plasminogen activator receptor (uPAR) Biomarker Activity (AID 2283030). The following applies: primary human endothelial cells (HUVEC); actives raise or lower the signal. The essentials: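 Human umbilical vein endothelial cells in the 4H system, 24 h after chemical dosing. Cell-surface uPAR measured by ELISA, fitted in both directions versus DMSO; cytotoxicity checked by SRB total protein in parallel cultures.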

Read-out in test [2]: Vascular endothelial growth factor receptor 2 (Homo sapiens) (UniProt P35968)
Nature of the test: BSK_4H_VEGFRII: BioMAP Diversity Plus: 4H Assay for Vascular endothelial growth factor receptor 2 (VEGFR2) Biomarker Activity (AID 2283031).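 For AC50: cell-surface VEGFR2 protein level quantified by ELISA.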 The following applies: primary human endothelial cells (HUVEC); actives raise or lower the signal. The essentials: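 Primary human umbilical vein endothelial cells (4H system), 24 h exposure; cell-surface VEGFR2 measured by ELISA. Bidirectional fitting versus DMSO; cytotoxicity checked in parallel by SRB total-protein staining.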

Read-out in test [3]: Human Leukocyte Antigen - DR isotype (HLADR), HLA-DRA (gene 3122)
The test is described as follows: BSK_BE3C_HLADR: BioMAP Diversity Plus: BE3C Assay for Human Leukocyte Antigen - DR isotype (HLADR) Biomarker Activity (AID 2283032). The following applies: primary human bronchial epithelial cells; actives raise or lower the signal. The essentials: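 Human primary bronchial epithelial cells (BE3C system) exposed to compound for 24 hours; cell-surface HLA-DR measured by ELISA, fitted bidirectionally relative to DMSO. Total protein by SRB in parallel cultures tracked cytotoxicity.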

Read-out in test [4]: Vascular cell adhesion molecule 1 (VCAM1), VCAM1 (gene 7412)
The test is described as follows: BSK_4H_VCAM1: BioMAP Diversity Plus: 4H Assay for Vascular cell adhesion molecule 1 (VCAM1) Biomarker Activity (AID 2283033). The following applies: primary human endothelial cells (HUVEC); actives raise or lower the signal. The essentials:
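Primary human umbilical vein endothelial cells, 4H stimulation system, treated for 24 h; cell-surface VCAM-1 quantified by ELISA. Bidirectional fitting against DMSO; cytotoxicity tracked by SRB total-protein staining in parallel cultures.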

Read-out in test [5]: Interferon-gamma inducible Protein 10 (IP10), CXCL10 (gene 3627)
The test is described as follows: BSK_BE3C_IP10: BioMAP Diversity Plus: BE3C Assay for Interferon-gamma inducible Protein 10 (IP10) Biomarker Activity (AID 2283034). The following applies: primary human bronchial epithelial cells; actives raise or lower the signal. The essentials:
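Primary human bronchial epithelial cells, with IP-10 measured by ELISA 24 hours after chemical dosing. Bidirectional fit against DMSO; cytotoxicity checked by SRB total protein staining in parallel cultures.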

Read-out in test [6]: Transforming growth factor beta 1 (TGFb1), TGFB1 (gene 7040)
The test is described as follows: BSK_BE3C_TGFb1: BioMAP Diversity Plus: BE3C Assay for Transforming growth factor beta 1 (TGFb1) Biomarker Activity (AID 2283036). The following applies: primary human bronchial epithelial cells; actives raise or lower the signal. The essentials: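 Primary human bronchial epithelial cells dosed with chemical; TGF-b1 measured by ELISA 24 h after dosing. Bidirectional curve fitting against DMSO negative control; SRB total-protein staining in parallel cultures gauged cytotoxicity.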

Read-out in test [7]: Plasminogen activator inhibitor-1 (PAI1), SERPINE1 (gene 5054)
The test is described as follows: BSK_BE3C_PAI1: BioMAP Diversity Plus: BE3C Assay for Plasminogen activator inhibitor-1 (PAI1) Biomarker Activity (AID 2283037). Conditions: primary human bronchial epithelial cells; actives raise or lower the signal. The essentials: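 Primary human bronchial epithelial cells (BE3C system) exposed 24 h; PAI-1 quantified by ELISA. Parallel sulforhodamine B staining of total protein flags cytotoxicity. Bidirectional fit versus DMSO.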

Read-out in test [8]: urokinase plasminogen activator (uPA), PLAU (gene 5328)
Nature of the test: BSK_BE3C_uPA: BioMAP Diversity Plus: BE3C Assay for urokinase plasminogen activator (uPA) Biomarker Activity (AID 2283038).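 For outcome: uPA protein level quantified by ELISA in cell cultures; uPA read one day after compound addition.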 The following applies: primary human bronchial epithelial cells; actives raise or lower the signal. The essentials: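 Primary human bronchial epithelial cells, uPA measured by ELISA 24 h after dosing. Bidirectional change relative to DMSO; cytotoxicity checked in parallel cultures by sulforhodamine B total-protein staining.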

Read-out in test [9]: Urokinase-type plasminogen activator receptor (uPAR), PLAUR (gene 5329)
The test is described as follows: BSK_BE3C_uPAR: BioMAP Diversity Plus: BE3C Assay for Urokinase-type plasminogen activator receptor (uPAR) Biomarker Activity (AID 2283039).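 For outcome: cells exposed to compound for one day before measurement.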 The following applies: primary human bronchial epithelial cells; actives raise or lower the signal. The essentials:
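Primary human bronchial epithelial cells dosed for 24 h; uPAR quantified by ELISA with bidirectional fitting against DMSO. Overt cytotoxicity assessed in parallel cultures by SRB total-protein staining (0.1% SRB, 560 nm).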

Read-out in test [10]: Interleukin-6 (IL6), IL6 (gene 3569)
The test is described as follows: BSK_CASM3C_IL6: BioMAP Diversity Plus: CASM3C Assay for Interleukin-6 (IL6) Biomarker Activity for (AID 2283040). The following applies: primary human coronary artery smooth muscle cells; actives raise or lower the signal.

Read-out in test [11]: Tissue plasminogen activator (tPA), PLAT (gene 5327)
The test is described as follows: BSK_BE3C_tPA: BioMAP Diversity Plus: BE3C Assay for Tissue plasminogen activator (tPA) Biomarker Activity (AID 2283041).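 For outcome: tPA level quantified by ELISA one day after compound addition.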 Conditions: primary human bronchial epithelial cells; actives raise or lower the signal. The essentials: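 Primary human bronchial epithelial cells in the BE3C system, exposed to compound for 24 h. tPA was quantified by ELISA; DMSO served as baseline, with gain or loss of signal fitted. Cytotoxicity checked in parallel cultures by SRB total-protein staining.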

Read-out in test [12]: Interleukin-8 (IL8), CXCL8 (gene 3576)
Nature of the test: BSK_CASM3C_IL8: BioMAP Diversity Plus: CASM3C Assay for Interleukin-8 (IL8) Biomarker Activity (AID 2283042).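 Note: IL-8 protein level quantified by ELISA.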 The following applies: primary human coronary artery smooth muscle cells; actives raise or lower the signal.

Read-out in test [13]: Human Leukocyte Antigen - DR isotype (HLADR), HLA-DRA (gene 3122)
The test is described as follows: BSK_CASM3C_HLADR: BioMAP Diversity Plus: CASM3C Assay for Human Leukocyte Antigen - DR isotype (HLADR) Biomarker Activity (AID 2283043).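 Note: cell-surface HLA-DR protein level quantified by ELISA.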 Conditions: primary human coronary artery smooth muscle cells; actives raise or lower the signal.

Read-out in test [14]: Macrophage colony-stimulating factor (MCSF), CSF1 (gene 1435)
The test is described as follows: BSK_CASM3C_MCSF: BioMAP Diversity Plus: CASM3C Assay for Macrophage colony-stimulating factor (MCSF) Biomarker Activity (AID 2283044).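 Note: M-CSF protein amount quantified by ELISA after 24 h exposure.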 The following applies: primary human coronary artery smooth muscle cells; actives raise or lower the signal.

Read-out in test [15]: Low-density lipoprotein receptor (LDLR), LDLR (gene 3949)
Nature of the test: BSK_CASM3C_LDLR: BioMAP Diversity Plus: CASM3C Assay for Low-density lipoprotein receptor (LDLR) Biomarker Activity (AID 2283045).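 Note: LDLR protein level on the cell surface quantified by ELISA.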 The following applies: primary human coronary artery smooth muscle cells; actives raise or lower the signal.

Read-out in test [16]: Monocyte Chemoattractant Protein-1 (MCP1), CCL2 (gene 6347)
The test is described as follows: BSK_CASM3C_MCP1: BioMAP Diversity Plus: CASM3C Assay for Monocyte Chemoattractant Protein-1 (MCP1) Biomarker Activity (AID 2283046).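 Note: MCP-1 level quantified by ELISA 24 h after dosing.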 Conditions: primary human coronary artery smooth muscle cells; actives raise or lower the signal.

Test [17] can be described thus: BSK_CASM3C_Proliferation: Cell Proliferation Assessment in the BioMAP Diversity Plus: CASM3C Assay (AID 2283047).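 Note: sulforhodamine B total protein stain as relative cell number at 560 nm; sub-confluent cells exposed 48 h before staining; fitted both ways against DMSO so gain or loss of cell number.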 The following applies: primary human coronary artery smooth muscle cells.
Read-out in test [18]: Monokine induced gamma interferon (MIG), CXCL9 (gene 4283)
The test is described as follows: BSK_CASM3C_MIG: BioMAP Diversity Plus: CASM3C Assay for Monokine induced gamma interferon (MIG) Biomarker Activity (AID 2283048).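 Note: MIG protein level measured by ELISA.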 Conditions: primary human coronary artery smooth muscle cells; actives raise or lower the signal.

Read-out in test [19]: serum amyloid A (SAA), SAA1 (gene 6288)
Nature of the test: BSK_CASM3C_SAA: BioMAP Diversity Plus: CASM3C Assay for serum amyloid A (SAA) Biomarker Activity (AID 2283049).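 Note: SAA protein level quantified by ELISA.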 Conditions: primary human coronary artery smooth muscle cells; actives raise or lower the signal.

With `CON(C)C(=O)Nc1ccc(Cl)c(Cl)c1`, the outcome in test [1], in test [2], in test [3], in [4], in [5] and in test [6] was inactive. Also, the result in test [7], in test [8], in test [9], in [10], in test [11] and in test [12] was inactive. Also, the result in test [13], in [14], in test [15], in [16], in test [17] and in test [18] was inactive. In [19], the outcome was inactive.
`Fc1ccc(Oc2ccnc3cc(Cl)cc(Cl)c23)cc1`: the AC50 is 32.1 µM (active) in test [1]; 27.2 µM (active) in test [2]; 24.3 µM (active) in [3]; 30.1 µM (active) in [4]; 28.7 µM (active) in test [5]; 32.9 µM (active) in test [6]. Further, the AC50 was 30.3 µM (active) in test [7]; 36.5 µM (active) in [8]; 34.2 µM (active) in test [9]; 11.4 µM (active) in test [10]; 31.9 µM (active) in test [11]; 30.6 µM (active) in [16]. Further, the AC50 in test [17] is 24.4 µM (active). Besides, the result in test [12], in test [13], in [14], in test [15], in test [18] and in test [19] was inactive.
Take `COc1ccc(C(c2ccc(OC)cc2)C(Cl)(Cl)Cl)cc1`: the result in test [1], in test [6], in [8], in test [9], in [11] and in test [12] was inactive. Also, the outcome in test [13], in [14], in [15], in test [16], in test [18] and in [19] was inactive. Moreover, the AC50 in test [2] was 31.2 µM (active); in test [3] it was 17.4 µM (active); in test [4], 25.1 µM (active); in test [5], 32.8 µM (active); in test [7], 14.3 µM (active); in [10], 14 µM (active). Besides, the AC50 in [17] was 15.1 µM (active).
For `COc1nc(NC(C)C)nc(NC(C)C)n1`, the result in [1], in test [2], in test [3], in [4], in test [5] and in test [6] was inactive. Further, the outcome in test [7], in test [8], in test [10], in [11], in [12] and in [13] was inactive. Also, the outcome in [14], in test [15], in test [16], in test [17], in [18] and in test [19] was inactive. Also, the AC50 in test [9] was 2.36 µM (active).
Turning to `N#CC(CCc1ccc(Cl)cc1)(Cn1cncn1)c1ccccc1` (stereo not drawn), the outcome in test [1], in [2], in test [4], in test [6], in test [7] and in test [8] was inactive. Moreover, the result in test [9], in test [10], in test [11], in [12], in test [13] and in [14] was inactive. For the same compound, the result in [15], in test [16], in test [17], in test [18] and in test [19] was inactive. Further, the AC50 in test [3] was 31.2 µM (active); in test [5] it was 33.7 µM (active).
With `COP(=S)(OC)Oc1nc(Cl)c(Cl)cc1Cl`, the outcome in test [1], in test [2], in test [3], in test [5], in test [6] and in test [7] was inactive. Further, the result in [8], in test [9], in test [10], in test [11], in [12] and in test [13] was inactive. Also, the outcome in test [14], in test [15], in test [16], in test [18] and in test [19] was inactive. In addition, the AC50 in test [17] was 32.1 µM (active).
